# From PubChem BioAssay (Tox21)
# Values joined by “and” are separate entries in the source; they are usually repeats but may differ in a detail not shown here. Identical values can stand only once. Inconclusive results are not listed. A call without a number means that no potency is given here. Active and inactive are the calls of the source. Calls follow the shape of the full dose curve.
# Experiment: qHTS assay for small molecules that induce genotoxicity in human embryonic kidney cells expressing luciferase-tagged ATAD5 - cell viability (AID 651634); also: nearly all actives have a fitted effect of over 25% in size
# Details: HEK293T ATAD5-luc cells viability, CellTiter-Fluor, 15.5 h; series mostly up to 83.3 µM
# Source text: National Center for Advancing Translational Sciences [NCATS]
# NIH Chemical Genomics Center [NCGC]
# U.S. Environmental Protection Agency [EPA]
# National Institutes of Environmental Health Sciences [NIEHS]
# National Toxicology Program [NTP]
# U.S. Food and Drug Administration [FDA]
# Enhanced Level of Genome Instability Gene 1 (ELG1; human ATAD5) protein levels increase in response to various types of DNA damage. Using a luciferase reporter-gene tagged with ElG1, a cell-based assay [developed by Kyungjae Myung, NHGRI, NIH] was used to measure the induction of ATAD5 in human embryonic kidney cells (HEK293T). So, increase in luciferase activity can be used to identify the compounds that cause genetic stress. In addition to genotoxicity, these cells were also used to test for cytotoxicity by measuring the protease activity within live cells.
# Tox21 Assay Protocol Summary:
# For cytotoxicity screening, 2,000 cells in 5 uL/well were dispensed into white, solid-bottom 1536-well plates using a Multidrop Combi (Thermo Scientific) dispenser. Following transfer of 23 nL compound or DMSO vehicle by a pin tool, the plates were incubated 15.5 hr at 37C and 5% CO2. 1 ul CellTiter-Fluor reagent (Promega, Madison, WI) was then added to each plate and following 30 min incubation at 37C, fluorescence intensity was quantified on a ViewLux CCD-based plate reader.
# Potency is read from the fitted curve at half-maximal effect.
row,Structure (SMILES),Potency
1,S=C1NCCN1,inactive
2,c1cc(OCC2CO2)ccc1Cc1ccc(OCC2CO2)cc1 (stereo not given),inactive
3,CCC(CC)Nc1c([N+](=O)[O-])cc(C)c(C)c1[N+](=O)[O-],inactive
4,O=[N+]([O-])c1ccc(O)c([N+](=O)[O-])c1,27.4 µM (active) and 27.3 µM (active)
5,CCCCC(CC)COC(=O)c1ccc(C(=O)OCC(CC)CCCC)c(C(=O)OCC(CC)CCCC)c1 (stereo not given),inactive
6,N#CC(Br)Br,inactive
7,CCCCN(CCCC)N=O,inactive
8,CCOc1cc(Oc2ccc(C(F)(F)F)cc2Cl)ccc1[N+](=O)[O-],inactive
9,c1ccc(P(c2ccccc2)c2ccccc2)cc1,inactive
10,C=C(C)[C@H]1Cc2c(ccc3c2O[C@@H]2COc4cc(OC)c(OC)cc4[C@@H]2C3=O)O1,139 nM (active) and 486 nM (active)
11,CCCCOCCOP(=O)(OCCOCCCC)OCCOCCCC,inactive
12,Nc1ccc(Cl)cc1N,inactive
13,O=C(CCl)c1ccccc1,inactive
14,C=C(C)C(=O)OCC1CO1 (stereo not given),inactive
15,O=C(O)C(F)(F)C(F)(F)C(F)(F)C(F)(F)C(F)(F)C(F)(F)C(F)(F)F,inactive
16,CCN(CC)C(=O)SCc1ccc(Cl)cc1,inactive
17,CCC(=O)O[C@H]1CC[C@H]2[C@@H]3CCC4=CC(=O)CC[C@]4(C)[C@H]3CC[C@]12C,inactive
18,Nc1cccnc1,inactive
19,CC(C)(c1cc(Cl)c(O)c(Cl)c1)c1cc(Cl)c(O)c(Cl)c1,inactive
20,COC(=O)c1sccc1S(=O)(=O)NC(=O)Nc1nc(C)nc(OC)n1,inactive

row,Structure (SMILES),Potency
1,COP(=O)(OC)OC,inactive
2,Brc1ccc(Oc2cc(Br)c(Br)cc2Br)c(Br)c1,inactive
3,CCCCNC(=O)n1c(NC(=O)OC)nc2ccccc21,inactive
4,CN(C)c1ccc(C(=O)c2ccc(N(C)C)cc2)cc1,inactive
5,O=C(NC(=O)c1c(F)cccc1F)Nc1ccc(Cl)cc1,inactive
6,NCc1cccnc1,inactive
7,C[C@]12CCC(=O)C[C@@H]1CC[C@@H]1[C@@H]2CC[C@]2(C)[C@@H](O)CC[C@@H]12,inactive
8,Oc1cc(Cl)c(Cl)cc1Cl,inactive
9,CCOC(=O)C(C)OC(=O)c1cc(Oc2ccc(C(F)(F)F)cc2Cl)ccc1[N+](=O)[O-] (stereo not given),inactive
10,C=CCc1ccc2c(c1)OCO2,inactive
11,CC1(C)C(C=C(Cl)Cl)C1C(=O)OC(C#N)c1cccc(Oc2ccccc2)c1 (stereo not given),inactive
12,Cc1ccccc1[N+](=O)[O-],inactive
13,O=P(Oc1ccccc1)(Oc1ccccc1)Oc1ccccc1,inactive
14,CCC(C)(c1ccc(O)cc1)c1ccc(O)cc1,inactive
15,O=c1oc2ccccc2c(O)c1C(CC(O)c1ccc(-c2ccc(Br)cc2)cc1)c1ccccc1 (stereo not given),inactive
16,C=CC(=O)OCCO,inactive
17,Clc1nc(Cl)nc(Cl)n1,inactive
18,CCCCCCCCC(=O)NCc1ccc(O)c(OC)c1,inactive
19,CN(C)C(=O)Nc1ccc(Cl)cc1,inactive
20,Nn1cnnc1,inactive
